# Bioassay records: PubChem, Center for Chemical Genomics, University of Michigan
# The full list was thinned out, with hits kept by preference.
# Dicer inh: blocks human Dicer maturation of pre-miR-21; Q9UPY3; cat-ELCCA pre-miR-21 Dicer processing, chemiluminescence; hits give high values; hit rate 6% among 47,000; z-score at 25 µM; in the data active = z-score above about 3, passing the limit was not always enough;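 also: plate controls were vehicle for no effect and no enzyme for full effect; higher signal means more uncleaved substrate so more Dicer inhibition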
# The depositor's hits bear a star.
SMILES,Dicer inh
Cc1nc(-c2cc(C#N)c(NCc3ccccc3)nc2C)cs1,-0.17
CCN(CC)CC#CC(O)(c1ccccc1)c1ccccc1,0.86
CC(=O)c1ccc(N/C=C/C(=O)c2ccc(F)cc2)cc1,0.22
COC(=O)CCCCCCCC(=O)Nc1cc(C)on1,-0.52
CC(C)CC1Oc2ccccc2C2CC(c3ccccc3O)=NN12 (stereo not drawn),5.3*
CC(=Nc1ccc(Cl)cc1)c1ccsc1,0.26
c1ccc(-c2nc3ccccc3nc2-c2ccccn2)nc1,-1.2
O=C(Nc1ccc(Br)cc1)c1cnn2c1NC(c1cccs1)CC2C(F)(F)F (stereo not drawn),3.2*
O=C(CC1(O)C(=O)Nc2ccc(Cl)cc21)c1ccccc1 (stereo not drawn),3
Cn1c(=O)c2c(nc(NCCO)n2CC(O)COc2ccccc2)n(C)c1=O (stereo not drawn),-1.6
CC1=CCC2C(=O)N(c3ccccc3O)C(=O)C2C1 (stereo not drawn),-0.99
c1ccc2oc(NC3=NCN(Cc4ccc5c(c4)OCO5)CN3)nc2c1,2.3
CC1CC(NC(=S)NC2CC3CC2C2C=CCC32)CC(C)(C)C1 (stereo not drawn),3.1*
CCCCSc1nnc2[nH]c(=O)cc(N)n12,2.5
COc1cccc(C(=O)NNc2cc(C(F)(F)F)ccn2)c1,1.9
CC(C)(C)NC1CC(=O)N(c2ccccc2)C1=O (stereo not drawn),-2.2
O=C(NCc1ccncc1)c1cc(-c2ccc3c(c2)OCO3)nc2ccccc12,1.3
COc1ccc(CCN2C(=O)CSC2=Nc2ccc(Cl)cc2C)cc1OC,2.3
CS(=O)(=O)NCc1ccccc1,2.2
O=C1C2C3C=CC(CC3)C2C(=O)N1c1cccc(Cl)c1 (stereo not drawn),3.3*
CCCSc1nnc2c(n1)OC(C)N(C(C)=O)c1ccccc1-2 (stereo not drawn),-0.69
COc1ncc(C(=O)NNC(=S)Nc2cccc(C(F)(F)F)c2)cc1[N+](=O)[O-],0.3
O=C1SC(Nc2ccccc2Br)C(=O)N1c1ccccc1 (stereo not drawn),-0.13
O=S(=O)(/N=C(\N/N=C/c1ccccc1O)N1CCCC1)c1ccccc1,11
O=C(O)CSCC(=O)Nc1ccc2c(c1)C(=O)OC2,-3.1
SMILES,Dicer inh
COC(=O)Cc1cc(=O)n2[nH]c(C(F)(F)F)c(-c3ccc(OC)cc3)c2n1,1.2
CN1CCC(c2ccc(Cl)s2)=N1,0.65
COc1cc(NC(=O)c2ccc(Cl)cc2)nc(OC)n1,-0.16
CCSc1nc2c(c(=O)n1CC)C1(CCCC1)Cc1ccccc1-2,1.3
COc1ccc(Br)cc1CNc1cc(C)cc(C)c1,3.6*
COc1ccccc1NC(=S)N/N=C/c1ccco1,1.4
CC(C)(C)OC(=O)NCCNc1ccc(C(F)(F)F)cc1N1C(=O)CC2(CCCC2)C1=O,-1.1
CCCOC(=O)c1ccc2c(c1)C(=O)NC2=O,-1.4
COCCNC(=O)c1nn2c(C(F)(F)F)c3c(nc2c1Cl)-c1ccccc1CC3,4.7*
O=C1C2SCCN2C(=S)N1c1ccc(Cl)cc1 (stereo not drawn),0.69
O=c1c(Cc2ccc([N+](=O)[O-])cc2)c(-c2ccccc2)sc2ccccc12,3.6*
CCCNC(=O)Oc1noc2ccc(Cl)cc12,0.15
NNC(=S)Nc1cccc(Cl)c1,2.9
O=C(CCN(Cc1ccco1)S(=O)(=O)c1ccc(Cl)cc1)NNS(=O)(=O)c1cccs1,0.18
Cc1cccc(CN2CCN(Cc3c[nH]c4ccccc34)CC2)c1,1.7
O=C(O)c1nn(-c2ccc(Cl)cc2)c(=O)c2ccccc12,-0.06
N/C(=N/S(=O)(=O)c1ccc(Cl)c(Cl)c1)c1ccc(Cl)cc1,4.5*
CCOC(=O)c1cnc2cc(C(C)(C)C)[nH]n2c1=O,-0.03
O=[N+]([O-])/C=C/c1c(-c2ccc3ccccc3c2)[nH]c2ccccc12,1.1
N#C/C(=C\NCc1cc(C(F)(F)F)cc(C(F)(F)F)c1)S(=O)(=O)c1ccc(Cl)c(Cl)c1,-1.7
Cc1ccccc1CN1C(=O)C(O)(CC(=O)c2cccnc2)c2cc(Cl)ccc21 (stereo not drawn),2.4
Cc1ccc(C(=O)/C(=C\N(C)C)c2nnnn2-c2ccccc2)cc1,-2.7
Cc1c(C(=O)O)ccc2c1NC(c1ccc(C(C)C)cc1)C1CC=CC21 (stereo not drawn),3.4*
O=C(CN1C(=O)c2cccc3cccc1c23)Nc1ccc(F)cc1,27
NC(N)=N/N=C/c1ccc(Cl)c(Cl)c1,0.83
O=C(O)CCC(=O)N1CCc2c([nH]c3ccccc23)C1C(F)(F)F (stereo not drawn),1
COc1ccc(NS(=O)(=O)c2ccc(F)cc2)cc1OC1CCCC1,-0.39
